Results from PubChem BioAssay AID1159580 (chemical genetic matrix, 2015).
Hit rate of the full screen: of about 5,500 compounds, about 2,000 (36%) were called active. Inconclusive results (about 18%) are left out. No stated cut-off is given here; in the data, active means normalized growth mostly below about 0.91 (no sharp cut-off); inconclusive means no clear call, values can overlap the other calls; inactive means mostly above about 0.92. The list shows a part of the results.

Test: chemical genetic growth profiling, strain panel (AID 1159580);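 further: tested at 20 µM; growth read once vehicle control cultures reached saturation at 30 °C; 1 = growth at the plate median or of vehicle wells; lower values mean less growth of the strain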
Conditions: growth OD

Measured: normalized growth

N#Cc1c(Cl)cccc1Cl
inactive: S. cerevisiae deletion strains, locus YJR075W, strain HOC1, hits give low values 1.02 | S. cerevisiae deletion strains, locus YKL009W, strain mrt4, hits give low values 1.02 | S. cerevisiae deletion strains, locus YKL068W, hits give low values 1.01 | S. cerevisiae deletion strains, locus YKL085W, strain MDH1 (second series), hits give low values 1.01 | S. cerevisiae deletion strains, locus YKL085W, strain MDH1, hits give low values 1.01 | S. cerevisiae deletion strains, locus YKL160W, strain elf1, hits give low values 0.981 | S. cerevisiae deletion strains, locus YKL190W, strain CNB1, hits give low values 1.02 | S. cerevisiae deletion strains, locus YKR001C, strain vps1, hits give low values 1.01 | S. cerevisiae deletion strains, locus YKR026C, strain gcn3, hits give low values 0.982 | S. cerevisiae deletion strains, locus YKR091W, strain srl3, hits give low values 0.978 | S. cerevisiae deletion strains, locus YLL001W, strain dnm1, hits give low values 0.988 | S. cerevisiae deletion strains, locus YLL026W, hits give low values 0.975 | S. cerevisiae deletion strains, locus YLL041C, strain sdh2, hits give low values 0.977 | S. cerevisiae deletion strains, locus YLR027C, strain aat2, hits give low values 0.959 | S. cerevisiae deletion strains, locus YLR039C, strain RIC1, hits give low values 1.01 | S. cerevisiae deletion strains, locus YLR058C, strain SHM2, hits give low values 1.02 | S. cerevisiae deletion strains, locus YLR102C, strain apc9, hits give low values 1.01 | S. cerevisiae deletion strains, locus YLR113W, strain HOG1, hits give low values 0.987 | S. cerevisiae deletion strains, locus YLR221C, strain rsa3, hits give low values 0.971 | S. cerevisiae deletion strains, locus YLR258W, strain gsy2, hits give low values 0.991 | S. cerevisiae deletion strains, locus YLR262C, strain YPT6 (second series), hits give low values 0.999 | S. cerevisiae deletion strains, locus YLR262C, strain YPT6, hits give low values 1.05 | S. cerevisiae deletion strains, locus YLR268W, strain sec22, hits give low values 0.999 | S. cerevisiae deletion strains, locus YLR320W, strain mms22, hits give low values 0.988 | S. cerevisiae deletion strains, locus YLR330W, strain CHS5, hits give low values 1.01 | S. cerevisiae deletion strains, locus YLR342W, strain FKS1 (second series), hits give low values 1.04 | S. cerevisiae deletion strains, locus YLR342W, strain FKS1, hits give low values 0.978 | S. cerevisiae deletion strains, locus YLR357W, strain rsc2, hits give low values 0.978 | S. cerevisiae deletion strains, locus YLR370C, strain arc18, hits give low values 0.965 | S. cerevisiae deletion strains, locus YLR371W, strain rom2, hits give low values 1.01 | S. cerevisiae deletion strains, locus YLR384C, strain iki3, hits give low values 0.975 | S. cerevisiae deletion strains, locus YLR418C, strain cdc73, hits give low values 1.01 | S. cerevisiae deletion strains, locus YML016C, strain PPZ1, hits give low values 1.01 | S. cerevisiae deletion strains, locus YML032C, strain rad52, hits give low values 1.02 | S. cerevisiae deletion strains, locus YML120C, strain ndi1, hits give low values 0.988 | S. cerevisiae deletion strains, locus YML124C, strain tub3, hits give low values 1.01 | S. cerevisiae deletion strains, locus YMR058W, strain fet3, hits give low values 0.968 | S. cerevisiae deletion strains, locus YMR078C, strain ctf18, hits give low values 1.02 | S. cerevisiae deletion strains, locus YMR125W, strain sto1, hits give low values 0.974 | S. cerevisiae deletion strains, locus YMR129W, hits give low values 1.01 | S. cerevisiae deletion strains, locus YMR205C, strain PFK2, hits give low values 1.01 | S. cerevisiae deletion strains, locus YMR223W, strain ubp8, hits give low values 1.01 | S. cerevisiae deletion strains, locus YMR231W, strain pep5, hits give low values 0.982 | S. cerevisiae deletion strains, locus YMR263W, strain SAP30, hits give low values 1.02 | S. cerevisiae deletion strains, locus YMR307W, strain GAS1, hits give low values 1.01 | S. cerevisiae deletion strains, locus YNL067W, strain RPL9B, hits give low values 1.01 | S. cerevisiae deletion strains, locus YNL071W, strain lat1, hits give low values 0.985 | S. cerevisiae deletion strains, locus YNL128W, strain TEP1, hits give low values 1.01 | S. cerevisiae deletion strains, locus YNL153C, strain GIM3, hits give low values 1.01 | S. cerevisiae deletion strains, locus YNL183C, strain NPR1, hits give low values 0.902 | S. cerevisiae deletion strains, locus YNL209W, strain ssb2, hits give low values 0.995 | S. cerevisiae deletion strains, locus YNL233W, strain BNI4, hits give low values 1.02 | S. cerevisiae deletion strains, locus YNL248C, strain rpa49, hits give low values 0.971 | S. cerevisiae deletion strains, locus YNL250W, strain rad50, hits give low values 1.02 | S. cerevisiae deletion strains, locus YNL271C, strain bni1, hits give low values 1.02 | S. cerevisiae deletion strains, locus YNL298W, strain CLA4, hits give low values 1.02 | S. cerevisiae deletion strains, locus YNL307C, strain MCK1, hits give low values 1.01 | S. cerevisiae deletion strains, locus YNL322C, strain KRE1 (second series), hits give low values 0.978 | S. cerevisiae deletion strains, locus YNL322C, strain KRE1, hits give low values 1.01 | S. cerevisiae deletion strains, locus YNR049C, strain mso1, hits give low values 0.958 | S. cerevisiae deletion strains, locus YNR052C, strain pop2, hits give low values 1.02 | S. cerevisiae deletion strains, locus YOL006C, strain TOP1, hits give low values 1.04 | S. cerevisiae deletion strains, locus YOL012C, strain htz1 1.37 | S. cerevisiae deletion strains, locus YOL147C, strain pex11, hits give low values 1.01 | S. cerevisiae deletion strains, locus YOR001W, strain rrp6, hits give low values 0.993 | S. cerevisiae deletion strains, locus YOR061W, strain CKA2, hits give low values 1.01 | S. cerevisiae deletion strains, locus YOR069W, strain VPS5, hits give low values 1 | S. cerevisiae deletion strains, locus YOR070C, strain gyp1, hits give low values 0.991 | S. cerevisiae deletion strains, locus YOR080W, strain dia2, hits give low values 0.963 | S. cerevisiae deletion strains, locus YOR083W, strain WHI5, hits give low values 0.974 | S. cerevisiae deletion strains, locus YOR106W, strain vam3, hits give low values 0.974 | S. cerevisiae deletion strains, locus YOR136W, strain idh2, hits give low values 1.01 | S. cerevisiae deletion strains, locus YOR144C, strain elg1, hits give low values 1.01 | S. cerevisiae deletion strains, locus YOR184W, strain ser1, hits give low values 1.03 | S. cerevisiae deletion strains, locus YOR231W, strain MKK1, hits give low values 0.966 | S. cerevisiae deletion strains, locus YOR265W, strain rbl2, hits give low values 0.966 | S. cerevisiae deletion strains, locus YOR270C, strain vph1, hits give low values 1.01 | S. cerevisiae deletion strains, locus YOR290C, strain snf2, hits give low values 0.985 | S. cerevisiae deletion strains, locus YOR316C, strain cot1, hits give low values 1.01 | S. cerevisiae deletion strains, locus YPL051W, strain arl3, hits give low values 0.995 | S. cerevisiae deletion strains, locus YPL055C, strain LGE1, hits give low values 1.05 | S. cerevisiae deletion strains, locus YPL078C, strain atp4, hits give low values 0.984 | S. cerevisiae deletion strains, locus YPL106C, strain sse1, hits give low values 0.975 | S. cerevisiae deletion strains, locus YPL240C, strain hsp82, hits give low values 0.979 | S. cerevisiae deletion strains, locus YPL241C, strain CIN2, hits give low values 1.01 | S. cerevisiae deletion strains, locus YPL256C, strain CLN2, hits give low values 0.968 | S. cerevisiae deletion strains, locus YPR119W, strain clb2, hits give low values 1.01 | S. cerevisiae deletion strains, locus YPR141C, strain kar3, hits give low values 1.02 | S. cerevisiae deletion strains, locus YPR163C, strain tif3, hits give low values 1.02 | S. cerevisiae deletion strains, locus YPR167C, strain met16, hits give low values 1.02 | S. cerevisiae deletion strains, strain wtn01, hits give low values 1.02 | S. cerevisiae strains, strain wild type, hits give low values 1.01
